Experimental data reported in PubChem BioAssay AID1159580 (chemical genetic matrix, 2015).
Hit rate of the full screen: of about 5,500 compounds, about 2,000 (36%) were called active. Inconclusive results (about 18%) are left out. No stated cut-off is given here; in the data, active means normalized growth mostly below about 0.91 (no sharp cut-off); inconclusive means no clear call, values can overlap the other calls; inactive means mostly above about 0.92. The list shows a part of the results.

Experiment: chemical genetic growth profiling, strain panel (AID 1159580);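 further: tested at 20 µM; growth read once vehicle control cultures reached saturation at 30 °C; 1 = growth at the plate median or of vehicle wells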
Conditions: S. cerevisiae deletion strains, growth OD
[1] = locus YDR150W, strain NUM1, stronger effect = lower value
[2] = locus YGR078C, strain PAC10, stronger effect = lower value
[3] = locus YNL153C, strain GIM3, stronger effect = lower value
[4] = locus YNL322C, strain KRE1, stronger effect = lower value
[5] = locus YPL055C, strain LGE1, stronger effect = lower value
[6] = locus YPL241C, strain CIN2, stronger effect = lower value
[7] = locus YCL061C, strain MRC1, stronger effect = lower value
[8] = locus YHR030C, strain SLT2, stronger effect = lower value

Measured: normalized growth

C[C@H]1C2Cc3ccc(O)cc3[C@]1(C)CCN2CC1CC1
inactive: locus YAL040C, strain CLN3, stronger effect = lower value 0.994 | locus YCL061C, strain MRC1 (second series), stronger effect = lower value 1.01 | [1] 1 | locus YDR363W, strain ESC2, stronger effect = lower value 1.02 | locus YER002W, strain NOP16, stronger effect = lower value 0.988 | [2] 1.01 | locus YGR229C, strain SMI1, stronger effect = lower value 1.05 | [3] 1.02 | locus YNL175C, strain NOP13, stronger effect = lower value 1.02 | locus YNL197C, strain WHI3, stronger effect = lower value 1.02 | locus YNL224C, strain SQS1, stronger effect = lower value 1 | [4] 1.02 | locus YOR083W, strain WHI5 (second series), stronger effect = lower value 1.04 | [5] 1.02 | [6] 1.01

O=C(O)CCC(=O)Nc1ccc(S(=O)(=O)Nc2nccs2)cc1
inactive: locus YAL021C, strain ccr4, stronger effect = lower value 1 | locus YAL026C, strain drs2, stronger effect = lower value 1 | locus YAL030W, strain snc1, stronger effect = lower value 1.03 | locus YBL061C, strain skt5, stronger effect = lower value 0.994 | locus YBR009C, strain hhf1, stronger effect = lower value 1.02 | locus YBR023C, strain chs3, stronger effect = lower value 0.993 | locus YBR171W, strain sec66, stronger effect = lower value 0.997 | locus YBR231C, strain swc5, stronger effect = lower value 0.996 | locus YBR279W, strain paf1, stronger effect = lower value 0.989 | locus YCL016C, strain dcc1, stronger effect = lower value 0.985 | [7] 0.996 | locus YCL069W, strain vba3, stronger effect = lower value 1 | locus YCR088W, strain abp1, stronger effect = lower value 0.994 | locus YDL005C, strain med2, stronger effect = lower value 0.987 | locus YDL040C, strain nat1, stronger effect = lower value 0.999 | locus YDR001C, strain nth1, stronger effect = lower value 1 | locus YDR069C, strain doa4, stronger effect = lower value 1 | locus YDR137W, strain rgp1, stronger effect = lower value 0.989 | locus YDR159W, strain sac3, stronger effect = lower value 0.922 | locus YDR195W, strain ref2 0.967 | locus YDR297W, strain sur2, stronger effect = lower value 1.01 | locus YDR334W, strain swr1, stronger effect = lower value 0.989 | locus YDR335W, strain msn5, stronger effect = lower value 0.992 | locus YDR392W, strain spt3, stronger effect = lower value 0.912 | locus YEL003W, strain gim4, stronger effect = lower value 1.02 | locus YEL037C, strain rad23, stronger effect = lower value 1.01 | locus YEL061C, strain CIN8 (second series), stronger effect = lower value 1.02 | locus YER015W, strain faa2, stronger effect = lower value 1 | locus YER016W, strain bim1, stronger effect = lower value 0.981 | locus YER111C, strain swi4, stronger effect = lower value 1.01 | locus YER155C, strain BEM2 (second series), stronger effect = lower value 0.981 | locus YFR010W, strain ubp6, stronger effect = lower value 1 | locus YGL167C, strain pmr1, stronger effect = lower value 0.995 | locus YGL173C, strain kem1, stronger effect = lower value 0.987 | locus YGL227W, strain vid30, stronger effect = lower value 0.994 | locus YGL240W, strain doc1, stronger effect = lower value 1 | locus YGL253W, strain hxk2, stronger effect = lower value 1 | locus YHR013C, strain ard1, stronger effect = lower value 0.983 | locus YHR027C, strain rpn1, stronger effect = lower value 0.991 | [8] 1.04 | locus YHR079C, strain IRE1, stronger effect = lower value 1.06 | locus YHR142W, strain chs7, stronger effect = lower value 1 | locus YJL092W, strain hpr5, stronger effect = lower value 1 | locus YJL095W, strain BCK1 (second series), stronger effect = lower value 0.996 | locus YJL095W, strain BCK1, stronger effect = lower value 1.01 | locus YJL115W, strain asf1, stronger effect = lower value 0.997 | locus YJL129C, strain trk1, stronger effect = lower value 0.994 | locus YJL154C, strain vps35, stronger effect = lower value 0.99 | locus YJL164C, strain tpk1, stronger effect = lower value 0.998 | locus YJL166W, strain qcr8, stronger effect = lower value 1 | locus YJL187C, strain SWE1, stronger effect = lower value 1.01 | locus YJR066W, strain TOR1, stronger effect = lower value 0.998 | locus YKL160W, strain elf1, stronger effect = lower value 1.01 | locus YKR026C, strain gcn3, stronger effect = lower value 1 | locus YKR091W, strain srl3, stronger effect = lower value 0.998 | locus YLL001W, strain dnm1, stronger effect = lower value 1.01 | locus YLL026W, stronger effect = lower value 0.987 | locus YLL041C, strain sdh2, stronger effect = lower value 1.01 | locus YLR027C, strain aat2, stronger effect = lower value 1.01 | locus YLR113W, strain HOG1, stronger effect = lower value 1.02 | locus YLR221C, strain rsa3, stronger effect = lower value 1 | locus YLR258W, strain gsy2, stronger effect = lower value 0.993 | locus YLR262C, strain YPT6 (second series), stronger effect = lower value 1.01 | locus YLR320W, strain mms22, stronger effect = lower value 0.976 | locus YLR342W, strain FKS1, stronger effect = lower value 1 | locus YLR357W, strain rsc2, stronger effect = lower value 0.991 | locus YLR370C, strain arc18, stronger effect = lower value 1 | locus YLR384C, strain iki3, stronger effect = lower value 1 | locus YML120C, strain ndi1, stronger effect = lower value 1.02 | locus YMR058W, strain fet3, stronger effect = lower value 1 | locus YMR125W, strain sto1, stronger effect = lower value 0.977 | locus YMR129W, stronger effect = lower value 0.977 | locus YMR205C, strain PFK2, stronger effect = lower value 0.985 | locus YMR231W, strain pep5, stronger effect = lower value 1 | locus YNL071W, strain lat1, stronger effect = lower value 1.01 | locus YNL183C, strain NPR1, stronger effect = lower value 0.968 | locus YNL209W, strain ssb2, stronger effect = lower value 1 | locus YNL248C, strain rpa49, stronger effect = lower value 1.02 | locus YNL322C, strain KRE1 (second series), stronger effect = lower value 0.966 | locus YNR049C, strain mso1, stronger effect = lower value 0.999 | locus YOR001W, strain rrp6, stronger effect = lower value 0.998 | locus YOR070C, strain gyp1, stronger effect = lower value 0.998 | locus YOR080W, strain dia2, stronger effect = lower value 0.987 | locus YOR083W, strain WHI5, stronger effect = lower value 0.938 | locus YOR106W, strain vam3, stronger effect = lower value 0.979 | locus YOR231W, strain MKK1, stronger effect = lower value 1.07 | locus YOR265W, strain rbl2, stronger effect = lower value 1.01 | locus YOR270C, strain vph1, stronger effect = lower value 1.03 | locus YOR290C, strain snf2, stronger effect = lower value 0.984 | locus YPL051W, strain arl3, stronger effect = lower value 0.995 | locus YPL078C, strain atp4, stronger effect = lower value 0.984 | locus YPL106C, strain sse1, stronger effect = lower value 0.944 | locus YPL240C, strain hsp82, stronger effect = lower value 0.995 | locus YPL256C, strain CLN2, stronger effect = lower value 1.01
active: locus YCL011C, strain gbp2, stronger effect = lower value 0.728

CC(=O)Nc1ccc(S(=O)(=O)Nc2ncccn2)cc1
inactive: locus YAL013W, strain DEP1, stronger effect = lower value 1.01 | locus YBR229C, strain ROT2, stronger effect = lower value 0.992 | [7] 1.02 | locus YDL101C, strain DUN1, stronger effect = lower value 0.995 | locus YDL134C, strain PPH21, stronger effect = lower value 0.997 | [1] 0.921 | locus YEL061C, strain CIN8, stronger effect = lower value 1.01 | [2] 1 | [8] 1.08 | locus YHR087W, strain rtc3, stronger effect = lower value 0.987 | locus YJR043C, strain POL32, stronger effect = lower value 1.01 | locus YJR075W, strain HOC1, stronger effect = lower value 0.994 | locus YLR039C, strain RIC1, stronger effect = lower value 1.02 | locus YLR058C, strain SHM2 (second series), stronger effect = lower value 1.03 | locus YLR085C, strain ARP6, stronger effect = lower value 0.958 | locus YLR262C, strain YPT6, stronger effect = lower value 1.13 | locus YML094W, strain GIM5, stronger effect = lower value 0.981 | locus YMR219W, strain ESC1, stronger effect = lower value 1 | locus YMR263W, strain SAP30, stronger effect = lower value 1 | locus YMR307W, strain GAS1, stronger effect = lower value 0.919 | [3] 1.01 | locus YNL298W, strain CLA4 (second series), stronger effect = lower value 1 | [4] 0.999 | locus YNR030W, strain Alg12, stronger effect = lower value 1.01 | [5] 0.92 | [6] 0.963 | locus YPR135W, strain CTF4, stronger effect = lower value 1.08
